Test results taken from PubChem BioAssay (NCI).
The panel holds about 83,000 compounds, 20% with a hit somewhere; the sample as a whole holds those more often.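 For each line, cells grew in 96-well plates with the test compound present at a single concentration for 48 hours.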 A number with no mark means an inactive call. Calls of active or inactive are those of the source. Rule for the calls: active = growth percent below 10; inactive = the rest.

How the values were obtained:
Assay in all cases: NCI-60 one-dose screen, 48 h (100 = growth as untreated, 0 = no growth, -100 = all killed)
Details in all cases: 10 µM unless noted
NCI-H23 lung = system: NCI-H23 lung
NCI-H226 lung = system: NCI-H226 lung
NCI-H322M lung = system: NCI-H322M lung
NCI-H460 lung = system: NCI-H460 lung
HOP-92 NSCLC = system: HOP-92 NSCLC
NCI-H522 lung = system: NCI-H522 lung
786-0 renal = system: 786-0 renal
COLO 205 colon = system: COLO 205 colon
A549/ATCC NSCLC = system: A549/ATCC NSCLC

SMILES | growth (NCI-H23 lung) | growth (NCI-H226 lung) | growth (NCI-H322M lung) | growth (NCI-H460 lung) | growth (HOP-92 NSCLC) | growth (NCI-H522 lung) | growth (786-0 renal) | growth (COLO 205 colon) | growth (A549/ATCC NSCLC)
Cc1cc2nc(-c3c(-c4ccc(F)cc4)nc4sccn34)[nH]c2cc1C | 94% | 97.5% | 99.7% | 106% | 86.1% | 85% | 86.3% | 105% | –
CCOC(=O)c1c(-c2ccccc2)n2c(=O)cc(C)c3c(O)c(O)cc1c32 | 66.2% | 84.6% | 50.3% | 20.3% | 47% | 66.2% | 62.7% | 86.9% | 43.1%
COc1ccc(/C=C/C(=O)c2ccc(Nc3nc(Nc4ccc(F)cc4)nc(Nc4ccc(Cl)cc4)n3)cc2)cc1 | 93.3% | 122% | 152% | 94.2% | 44.7% | 61.9% | 92.6% | 96% | 90.5%
COc1ccc2c(O)c(/C=C3\N=Nc4ccccc43)oc2c1C[C@H]1CCNC[C@H]1F | 46.8% | 60.6% | 73.4% | 29.8% | 38.6% | 46.7% | 57.8% | 0.564% (active) | 34.4%
O=S(=O)(c1ccccc1)N1CCCN(c2nc(-c3ccccc3)nc3nc(-c4ccccc4)oc23)CC1 | 107% | 109% | 96% | 110% | 105% | 98.5% | 102% | 116% | 105%
Cc1cc(N2CCCCC2)nc(N2CCN(CC(=O)Nc3ccc4c(ccn4Cc4ccccc4)c3)CC2)n1 | 59.2% | 65.1% | 83% | 56.5% | 23.6% | 65.1% | 68.6% | 48.2% | 49.2%
CCCCCCCC/C=C\CCCCCCCCOc1ccc(CC(=O)NCC[N+](C)(C)C)cc1 | 67.2% | 70% | 85.6% | 29.9% | 62.3% | 50.7% | 59.6% | -69.1% (active) | 74.1%
CN1CCN(c2ccc3c(c2)nc(NNC(=O)c2cnccn2)c2cccn23)CC1 | 34.1% | 38% | 21.5% | 9.73% (active) | 65.5% | 15.7% | 17.6% | 3.54% (active) | 21.9%
CS(=O)(=O)Nc1cc(-c2ccc3ncnc(Nc4ccc5c(cnn5Cc5cccnc5)c4)c3c2)cnc1Cl | 55.8% | 76.4% | 68.7% | 79.8% | -10% (active) | 44.2% | 62.9% | 68.3% | 83.7%
Oc1c(I)cc(-c2nc3ccccc3s2)cc1CN(Cc1ccccn1)Cc1ccccn1 | 18.3% | 10.5% | 15.9% | 1.59% (active) | 0.23% (active) | 4.12% (active) | 2.78% (active) | 14.3% | 4.74% (active)
CCOC(=O)c1n[nH]n2c1nc(=O)c1cnn(C)c12 | 96.5% | 98.1% | 99.4% | 103% | 103% | 91% | 106% | 111% | 86.7%
CCSC1=CC(=O)c2ccccc2C1=O | 85.9% | 88.4% | 94.6% | 112% | -2.5% (active) | -20.9% (active) | 111% | 96.9% | 93.2%
COc1ccc(C2C(C#N)=C(N)Oc3c2sc2c(Br)cccc32)cc1 (stereo not drawn) | 36.3% | 49.2% | 30% | 12.9% | 47% | -6.29% (active) | 29.6% | 2.31% (active) | 35.5%
C/C(=N\O)C(=O)NCCCCCC(=O)Nc1ccccc1 | 99.2% | 110% | 103% | 111% | 94.4% | 91.1% | 94.4% | 108% | 97%
COc1cc(C(=O)/C=C/c2ccc(N3CCN(C)CC3)cc2)cc(OC)c1OC | 90% | 101% | 89.7% | 100% | 98.5% | 77.7% | 106% | 91.3% | 101%
C/C(=N\Nc1nc(C)cs1)c1cc2ccccc2o1 | 86.9% | 76.7% | 93.1% | 95.6% | 87.3% | 66.3% | 104% | 110% | 88%
COc1ccc(C2C3=C(COC3=O)N(CCO)c3cc4c(cc32)OCCO4)cc1OC (stereo not drawn) | 34.3% | 41.2% | 51.4% | 10.4% | 40.8% | -13.9% (active) | 27.7% | -4.68% (active) | 51.2%
COC(=O)/C=C1/SC(=Nc2cccc(Cl)c2)N(CCc2c[nH]c3ccc(O)cc23)C1=O | 51.1% | 81.3% | 98.6% | 37% | 40.7% | 11% | 19.1% | 90.3% | 78.9%
N#Cc1nc2c(S(=O)(=O)c3ccccc3)c(N)n(Cc3cccnc3)c2nc1C#N | 88.5% | 97.7% | 91.7% | – | -14.8% (active) | 46.8% | 106% | 92.3% | 90.1%

SMILES | growth (NCI-H23 lung) | growth (NCI-H226 lung) | growth (NCI-H322M lung) | growth (NCI-H460 lung) | growth (HOP-92 NSCLC) | growth (NCI-H522 lung) | growth (786-0 renal) | growth (COLO 205 colon) | growth (A549/ATCC NSCLC)
CN1CCN(C(=O)c2cc(-c3ccc4ncnc(N5CCc6cc(F)c(Cl)cc65)c4c3)cnc2N)CC1 | 8.25% (active) | 14.5% | -8.41% (active) | – | -27.2% (active) | 2.49% (active) | 2.28% (active) | 3.92% (active) | 3.84% (active)
CC(C)c1ccc(C(=O)Nc2sc3cc(O)ccc3c2C#N)cc1 | 46.2% | 58.2% | 61.7% | 23% | 79.2% | 54.2% | 31.2% | 91.8% | 44.6%
COc1cccc(NC(=O)c2cccc(C3CCc4c(cc(OC)c(OC)c4OC)O3)c2)c1 (stereo not drawn) | 73.9% | 53.7% | 54.2% | 84% | 26.3% | 53.1% | 86.6% | 80.2% | 70.8%
COc1ccc(/C(C)=C(\c2ccc(Cl)cc2)c2ccc(OCCN3CCCC3)cc2)cc1 | 58.8% | 85% | 49.6% | 2.86% (active) | 56.4% | 69.9% | -31.6% (active) | -29.9% (active) | 25.5%
Cc1cc(C(=O)Nc2cc(Nc3ncccc3-c3ncnc4nc[nH]c34)ccc2F)cc(C(F)(F)F)c1 | 25.2% | 39.9% | 106% | 48.8% | -5.43% (active) | 63.1% | 63.5% | 13.4% | 55.7%
O=C(O)c1cn(C2CC2)c2cc(N3CCN(C(=O)N/N=C/c4ccccc4)CC3)c(F)cc2c1=O | 97.1% | 88% | 100% | 109% | 89% | 78% | 93.6% | 114% | 106%
CNC(=O)c1c(NC(=O)c2ccc(C(C)(C)C)cc2)sc2c(CN(C)C)c(O)ccc12 | 27% | 95% | 17.1% | -72.5% (active) | 19% | 75.9% | -76.9% (active) | -68.5% (active) | 17.7%
CCNc1nc(-c2ccc(F)cc2)c(C#N)c(=O)n1C | 73.8% | 55% | 57.2% | 74.7% | -1.14% (active) | 52.1% | 64.3% | 62.8% | 58.9%
Cc1cc(C)c(-c2c(O)c(Br)c(-c3c(C)cc(C)c(Br)c3C)c(O)c2Br)c(C)c1Br | 43.7% | 52.1% | 38.1% | 1.57% (active) | -3.74% (active) | -70.3% (active) | 24.8% | -67.2% (active) | 18.6%
Cc1c2cnccc2c(C)c2c1c1cc(C3OCCCO3)ccc1n2C | -31.9% (active) | -4.43% (active) | -2.25% (active) | 0.184% (active) | -10.5% (active) | -41.6% (active) | 11.8% | -17.6% (active) | 2.33% (active)
Cn1cc(-c2nonc2-c2c[nH]c3ccc(F)cc23)c2cc(Br)ccc21 | 52.7% | 79.5% | 44.9% | 19.8% | 76% | 14.8% | 45.9% | 54% | 35.9%
CC[C@@H](c1ccc2cc(OC)ccc2c1)C(C)(C)C(=O)F | 93.4% | 103% | 124% | 106% | 95.1% | 104% | 109% | 90.2% | 92.5%
O=C(CCCCCCCCC(=O)N/N=C\c1cc(Cl)ccc1O)N/N=C\c1cc(Cl)ccc1O | 47.9% | 15.4% | 41.1% | 7.22% (active) | 47.6% | 34.3% | 16.3% | 36.9% | 38.2%
CC(O)c1ncc(/C=C2\SC(=S)N(Cc3ccccc3)C2=O)s1 (stereo not drawn) | 103% | 97.2% | 100% | 104% | 73.4% | 5.34% (active) | 87.3% | – | 105%
C=C1C(=O)O[C@H]2[C@H]1CC/C(Cn1cc(-c3cc(C(F)(F)F)cc(C(F)(F)F)c3)nn1)=C\CC[C@@]1(C)O[C@@H]21 | -58.6% (active) | -54.5% (active) | -24.4% (active) | -59.2% (active) | -95.1% (active) | -76.7% (active) | -86.5% (active) | – | -85.3% (active)
Cc1cc(C)cc(Nc2ccc([N+](=O)[O-])c(NCCN3CCOCC3)n2)c1 | 30.3% | 22.6% | 44.1% | 8.31% (active) | 67.7% | 13.3% | 8.13% (active) | -45.9% (active) | 23.7%
CCN(CC)CCNC(=O)c1ccc(-c2nc3ccc4[nH]ncc4c3c3c2CCCC3)cc1 | 65.3% | 64.7% | 55.8% | 60.5% | 73% | 50.6% | 50.6% | 63.6% | 56.1%
COC(=O)c1c2c(c(C)[n+]([O-])c1C)C(=O)C=CC2=O | -68.3% (active) | -91.9% (active) | 2.39% (active) | 2.35% (active) | 45.8% | -70.1% (active) | -29.9% (active) | -78.5% (active) | 15.8%
